# Records with an inconclusive call do not appear. Active and inactive are the calls of the source. Calls come from the whole dose curve; as a rule, active = well fitted inhibition curve with a large enough effect; inconclusive = small, poorly fitted or top-dose-only effect; inactive = flat fitted curve, though single readings scatter.
# System: CRL-7250
# Assay: Cytotoxic Profiling of Annotated Libraries Using Quantitative High-Throughput Screening (AID 1296008); note: nearly all actives have a fitted effect of over 60% in size
# Details: Five cell lines viability, CellTiter-Glo ATP luminescence, 48-72 h; max response: active compounds read low
# Outline: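 Cells exposed to compounds for 48 or 72 hr at 37 degrees Celsius. Viability read as ATP-coupled luminescence with CellTiter-Glo after 10 min at room temperature.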
# % is set by controls: 0 for no effect and ±100 for the full control effect; potency is the fitted concentration of half-maximal effect.
SMILES,Potency,max response,outcome
CC(=O)N1CCN(Cc2ccc([C@H](C)Nc3nccc(N4C(=O)OC[C@@H]4C(C)C)n3)cc2)CC1,0.92 µM (active),,
CC#CC(=O)N1CCC[C@H]1c1nc(-c2ccc(C(=O)Nc3ccccn3)cc2)c2c(N)nccn12,,-4.15% (inactive),
CC(C)(C)Nc1nc2cc(Cl)c(Cl)cc2nc1S(C)(=O)=O,16.4 µM (active),,
CC1(C)CC2C(O)c3cocc3CC(C)(O)C2C1 (stereo not drawn),,0.847% (inactive),
COC(=O)c1ccc(OC(CO)C(O)c2ccc(O)c(OC)c2)c(OC)c1 (stereo not drawn),,0.832% (inactive),
CC(=O)N[C@@H](CCCCN)C(=O)N(C)[C@@H](CC(C)C)C(=O)N[C@H](C(=O)N(C)[C@@H](Cc1ccccc1)C(=O)N[C@H](Cc1ccccc1)C(N)=O)C(C)C,,,inactive
COC(=O)C1=COC(OC2OC(CO)C(O)C(O)C2O)C2C1C=CC2(O)CO (stereo not drawn),,,inactive
COc1cc(N2CCC(N3CCN(C)CC3)CC2)ccc1Nc1ncc(Cl)c(-c2c[nH]c3ccccc23)n1,10.3 µM (active),,
C=C1C(=O)OC2/C=C(\CO)CC/C=C(\C=O)CC(OC(=O)CC(C)C)C12 (stereo not drawn),,-22.7% (inactive),
CC(C)(O)/C=C/CC(C)(O)C1C(O)CC2(C)C3CCC4C(C)(C)C(=O)CCC4(C)C3CCC12C (stereo not drawn),,-2.19% (inactive),
C[C@@H]1CCC2C(C)(C)[C@H](O)CC[C@]2(C)[C@@]12Cc1c(O)cc3c(c1O2)CNC3=O (stereo partly drawn),,-75.1% (inactive),
CC1=CC(=O)[C@H]2C(C)(C)CCC[C@]2(C)[C@@]1(O)CO,,-8.81% (inactive),
CC(=O)O[C@@H]1[C@@H](CO)O[C@@](CO)(O[C@H]2O[C@H](COC(=O)/C=C/c3ccccc3)[C@@H](O)[C@H](O)[C@H]2O)[C@H]1O,,-0.112% (inactive),
C=C(C(=O)OC)C1C(O)CC2(C)C(O)CCC(=O)C2C1O (stereo not drawn),,-16.1% (inactive),
CCC(C(=O)O)c1ccc(N2Cc3ccccc3C2=O)cc1 (stereo not drawn),,-5.22% (inactive),
CC12CCC3c4ccc(O)cc4CCC3C1CC(OC1OC(C(=O)O)C(O)C(O)C1O)C2O (stereo not drawn),,-23.2% (inactive),
CC1CC[C@]2(C(=O)O)CC[C@]3(C(=O)O)C(=CCC4[C@@]5(C)CC[C@H](O[C@@H]6O[C@H](CO)[C@@H](O)[C@H](O)[C@H]6O)C(C)(C)C5CC[C@]43C)C2C1C (stereo partly drawn),,-9.19% (inactive),

SMILES,Potency,max response,outcome
OC[C@H]1O[C@@H](O[C@H]2[C@H](OCCc3ccccc3)O[C@H](CO)[C@@H](O)[C@@H]2O)[C@H](O)[C@@H](O)[C@@H]1O,,,inactive
COc1cc2c(cc1OC)-c1[nH]nc(Nc3cccc(F)c3)c1C2,0.461 µM (active),,
CC1=C(C)C(=O)OC(C(C)C2CCC3C4CC=C5CC(OC6OC(COC7OC(CO)C(O)C(O)C7O)C(O)C(O)C6O)CC(O)C5(C)C4CCC23C)C1 (stereo not drawn),,-1.46% (inactive),
CCOCCOC(=O)/C=C/c1ccc(OC)cc1,,-7.76% (inactive),
CC12CCC(=O)C=C1C(O)CC1C2C(O)CC2(C)C1CC[C@]2(O)C(=O)CO (stereo partly drawn),,,inactive
CC1=C2C3OC(=O)C(C)C3(O)CCC2(C)CCC1O (stereo not drawn),,-5.4% (inactive),
C=CC/C=C\C/C=C\CCCCCCCc1cccc(O)c1C(=O)O,,,inactive
C[C@@H]1C[C@@H]2O[C@H]2/C=C\C=C\C(=O)Cc2c(Cl)c(O)cc(O)c2C(=O)O1,4.53 µM (active),,
COc1nc2sc(C(=O)NC3CC3)c(N)c2c(C)c1Cl,,-8.27% (inactive),
CCN1CCN(Cc2ccc(Nc3ncc(F)c(-c4cc(F)c5nc(C)n(C(C)C)c5c4)n3)nc2)CC1,,-7.11% (inactive),
COc1ccc(/C=C\C(=O)O)c(O[C@@H]2O[C@H](CO)[C@@H](O)[C@H](O)[C@H]2O)c1,,,inactive
CN(c1ccccc1CNc1nc(Nc2ccc3c(c2)CC(=O)N3)ncc1C(F)(F)F)S(C)(=O)=O,16.4 µM (active),,
N#Cc1cnc2cnc(NCc3cccnc3)cc2c1Nc1ccc(F)c(Cl)c1,5.17 µM (active),,
Cc1cc(C(=O)N2Cc3cnn(C)c3Nc3ccccc32)ccc1CNC(=O)N1CCC[C@H]1C(=S)N1CCCN(C)CC1,,2.05% (inactive),
CCCCNc1ncc2c(-c3ccc(CN4CCN(C)CC4)cc3)cn(C3CCC(O)CC3)c2n1 (stereo not drawn),5.17 µM (active),,
C[C@@H]1O[C@@H](O[C@H]2[C@@H]3C=CO[C@@H](O[C@@H]4O[C@H](CO)[C@@H](O)[C@H](O)[C@H]4O)[C@@H]3[C@@]3(CO)O[C@@H]23)[C@H](OC(=O)/C=C/c2ccc(O)c(O)c2)[C@H](O)[C@H]1O,,,inactive
